Test results: ChEMBL document CHEMBL1961873, “Compounds: GSK PKIS; Assays: Nanosyn kinase panel” (2012)
“And” between values parts separate entries of the source, which are not always exact repeats. Equal values may be shown once.

How the values were obtained:
[1] = tested on: Proto-oncogene tyrosine-protein kinase receptor Ret (Homo sapiens), P07949 [Y791F]; settings: at 1 µM
[2] = molecular target: Macrophage-stimulating protein receptor (Homo sapiens) (UniProt Q04912); settings: at 0.1 µM
[3] = molecular target: Macrophage-stimulating protein receptor (Homo sapiens) (UniProt Q04912); settings: at 1 µM
[4] = molecular target: Proto-oncogene tyrosine-protein kinase ROS (Homo sapiens) (UniProt P08922); settings: at 0.1 µM
[5] = molecular target: Proto-oncogene tyrosine-protein kinase ROS (Homo sapiens) (UniProt P08922); settings: at 1 µM
[6] = molecular target: Proto-oncogene tyrosine-protein kinase Src (Homo sapiens) (UniProt P12931); settings: at 0.1 µM
[7] = molecular target: Proto-oncogene tyrosine-protein kinase Src (Homo sapiens) (UniProt P12931); settings: at 1 µM
[8] = molecular target: Tyrosine-protein kinase Srms (Homo sapiens) (UniProt Q9H3Y6); settings: at 0.1 µM
[9] = molecular target: Tyrosine-protein kinase Srms (Homo sapiens) (UniProt Q9H3Y6); settings: at 1 µM
[10] = molecular target: Tyrosine-protein kinase SYK (Homo sapiens) (UniProt P43405); settings: at 0.1 µM
[11] = molecular target: Tyrosine-protein kinase SYK (Homo sapiens) (UniProt P43405); settings: at 1 µM
[12] = molecular target: T1, Tyrosine-protein kinase Tec (Homo sapiens) (UniProt P42680); settings: at 0.1 µM
T1 sequence (whole entry): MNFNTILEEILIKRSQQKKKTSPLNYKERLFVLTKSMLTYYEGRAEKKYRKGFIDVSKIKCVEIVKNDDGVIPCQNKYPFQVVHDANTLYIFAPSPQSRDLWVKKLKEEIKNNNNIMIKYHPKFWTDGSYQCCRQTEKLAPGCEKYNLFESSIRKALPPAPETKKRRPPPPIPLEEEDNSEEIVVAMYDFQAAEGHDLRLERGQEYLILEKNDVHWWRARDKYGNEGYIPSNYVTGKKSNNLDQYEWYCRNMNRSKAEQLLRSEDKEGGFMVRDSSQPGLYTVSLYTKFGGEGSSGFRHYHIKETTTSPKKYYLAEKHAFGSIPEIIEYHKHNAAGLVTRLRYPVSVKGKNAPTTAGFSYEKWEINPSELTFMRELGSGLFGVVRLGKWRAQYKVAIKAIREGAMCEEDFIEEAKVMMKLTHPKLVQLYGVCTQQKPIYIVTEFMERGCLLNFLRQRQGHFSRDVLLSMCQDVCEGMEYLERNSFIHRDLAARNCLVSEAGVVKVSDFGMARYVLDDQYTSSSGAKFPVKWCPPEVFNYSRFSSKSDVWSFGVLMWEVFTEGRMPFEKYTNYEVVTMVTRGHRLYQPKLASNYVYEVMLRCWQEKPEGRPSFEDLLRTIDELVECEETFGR

[13] = molecular target: T1, Tyrosine-protein kinase Tec (Homo sapiens); settings: at 1 µM
[14] = molecular target: Angiopoietin-1 receptor (Homo sapiens) (UniProt Q02763); settings: at 0.1 µM
[15] = molecular target: Angiopoietin-1 receptor (Homo sapiens) (UniProt Q02763); settings: at 1 µM
[16] = molecular target: T2, Non-receptor tyrosine-protein kinase TNK1 (Homo sapiens) (UniProt Q13470); settings: at 0.1 µM
T2 sequence (whole entry): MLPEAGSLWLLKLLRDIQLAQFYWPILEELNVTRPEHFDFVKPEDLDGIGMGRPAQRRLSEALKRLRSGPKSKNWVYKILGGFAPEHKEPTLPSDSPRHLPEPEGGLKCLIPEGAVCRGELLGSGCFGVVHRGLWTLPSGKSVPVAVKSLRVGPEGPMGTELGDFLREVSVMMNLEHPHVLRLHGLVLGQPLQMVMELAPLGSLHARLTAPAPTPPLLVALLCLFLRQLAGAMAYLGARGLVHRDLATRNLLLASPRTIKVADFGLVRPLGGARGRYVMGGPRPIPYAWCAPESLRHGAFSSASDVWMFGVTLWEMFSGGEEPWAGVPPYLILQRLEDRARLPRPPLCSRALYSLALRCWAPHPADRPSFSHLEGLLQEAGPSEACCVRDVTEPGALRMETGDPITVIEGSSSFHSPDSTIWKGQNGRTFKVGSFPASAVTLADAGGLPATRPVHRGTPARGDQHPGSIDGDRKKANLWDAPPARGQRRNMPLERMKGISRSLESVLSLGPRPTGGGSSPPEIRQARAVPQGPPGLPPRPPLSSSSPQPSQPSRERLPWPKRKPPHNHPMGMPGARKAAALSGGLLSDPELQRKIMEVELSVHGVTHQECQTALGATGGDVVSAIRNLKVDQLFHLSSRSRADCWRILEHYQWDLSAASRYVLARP

[17] = molecular target: T2, Non-receptor tyrosine-protein kinase TNK1 (Homo sapiens); settings: at 1 µM
[18] = molecular target: Activated CDC42 kinase 1 (Homo sapiens) (UniProt Q07912); settings: at 0.1 µM
[19] = molecular target: Activated CDC42 kinase 1 (Homo sapiens) (UniProt Q07912); settings: at 1 µM
[20] = molecular target: High affinity nerve growth factor receptor (Homo sapiens) (UniProt P04629); settings: at 0.1 µM;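 also: each value is a mean of replicate percent inhibition readings against TRKA kinase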
High affinity nerve growth factor receptor (Homo sapiens), sequence (P04629 33-796 limits assumed): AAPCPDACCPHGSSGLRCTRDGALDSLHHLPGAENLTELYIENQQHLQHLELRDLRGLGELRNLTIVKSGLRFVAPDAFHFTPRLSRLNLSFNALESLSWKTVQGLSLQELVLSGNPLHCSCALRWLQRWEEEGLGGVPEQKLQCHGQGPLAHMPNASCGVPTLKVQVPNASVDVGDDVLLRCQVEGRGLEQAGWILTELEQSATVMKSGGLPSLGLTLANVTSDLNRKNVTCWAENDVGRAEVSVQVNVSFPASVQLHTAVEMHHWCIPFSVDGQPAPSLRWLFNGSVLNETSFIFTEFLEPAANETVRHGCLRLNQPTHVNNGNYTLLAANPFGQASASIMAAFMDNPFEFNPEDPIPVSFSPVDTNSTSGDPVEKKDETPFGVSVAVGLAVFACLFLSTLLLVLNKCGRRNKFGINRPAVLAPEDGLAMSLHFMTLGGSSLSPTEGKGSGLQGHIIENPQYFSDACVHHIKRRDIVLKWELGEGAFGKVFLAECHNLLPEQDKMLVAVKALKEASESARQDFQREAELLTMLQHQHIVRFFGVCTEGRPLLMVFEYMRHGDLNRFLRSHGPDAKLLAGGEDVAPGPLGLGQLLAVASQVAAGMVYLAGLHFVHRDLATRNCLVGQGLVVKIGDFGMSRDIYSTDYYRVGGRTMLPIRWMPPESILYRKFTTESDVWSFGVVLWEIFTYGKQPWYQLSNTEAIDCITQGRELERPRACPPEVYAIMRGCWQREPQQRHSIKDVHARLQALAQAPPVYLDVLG

Proto-oncogene tyrosine-protein kinase receptor Ret (Homo sapiens), P07949 [Y791F], sequence (P07949 whole entry Y791F): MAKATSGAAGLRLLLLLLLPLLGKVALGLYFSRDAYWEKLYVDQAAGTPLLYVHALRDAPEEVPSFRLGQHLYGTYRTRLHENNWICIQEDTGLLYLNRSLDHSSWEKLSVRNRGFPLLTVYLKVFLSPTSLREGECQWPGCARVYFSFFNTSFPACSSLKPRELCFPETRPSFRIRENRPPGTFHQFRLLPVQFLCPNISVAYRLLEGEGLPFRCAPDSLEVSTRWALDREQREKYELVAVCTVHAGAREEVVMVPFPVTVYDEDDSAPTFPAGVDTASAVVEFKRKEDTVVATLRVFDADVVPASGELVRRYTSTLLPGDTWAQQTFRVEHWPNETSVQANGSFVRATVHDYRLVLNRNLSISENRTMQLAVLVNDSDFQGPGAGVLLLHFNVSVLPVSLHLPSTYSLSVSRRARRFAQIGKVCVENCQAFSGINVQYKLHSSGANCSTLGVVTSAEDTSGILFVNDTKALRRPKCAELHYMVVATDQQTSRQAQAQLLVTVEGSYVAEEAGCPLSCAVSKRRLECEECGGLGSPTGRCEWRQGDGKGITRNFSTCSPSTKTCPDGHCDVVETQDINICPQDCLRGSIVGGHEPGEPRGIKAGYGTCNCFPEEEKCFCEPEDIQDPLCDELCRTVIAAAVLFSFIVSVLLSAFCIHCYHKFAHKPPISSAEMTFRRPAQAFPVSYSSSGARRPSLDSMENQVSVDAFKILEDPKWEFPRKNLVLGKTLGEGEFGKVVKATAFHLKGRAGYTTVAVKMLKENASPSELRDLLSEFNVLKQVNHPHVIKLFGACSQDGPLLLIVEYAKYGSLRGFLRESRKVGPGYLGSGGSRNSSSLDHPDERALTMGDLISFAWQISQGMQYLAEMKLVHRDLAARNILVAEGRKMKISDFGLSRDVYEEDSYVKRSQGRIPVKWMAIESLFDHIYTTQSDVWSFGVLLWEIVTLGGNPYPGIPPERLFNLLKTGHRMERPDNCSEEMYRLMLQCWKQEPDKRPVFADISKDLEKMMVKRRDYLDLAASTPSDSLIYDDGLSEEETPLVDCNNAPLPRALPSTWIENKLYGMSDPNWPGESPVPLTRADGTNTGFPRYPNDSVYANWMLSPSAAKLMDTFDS
Proto-oncogene tyrosine-protein kinase Src (Homo sapiens), sequence (P12931 2-536 limits assumed): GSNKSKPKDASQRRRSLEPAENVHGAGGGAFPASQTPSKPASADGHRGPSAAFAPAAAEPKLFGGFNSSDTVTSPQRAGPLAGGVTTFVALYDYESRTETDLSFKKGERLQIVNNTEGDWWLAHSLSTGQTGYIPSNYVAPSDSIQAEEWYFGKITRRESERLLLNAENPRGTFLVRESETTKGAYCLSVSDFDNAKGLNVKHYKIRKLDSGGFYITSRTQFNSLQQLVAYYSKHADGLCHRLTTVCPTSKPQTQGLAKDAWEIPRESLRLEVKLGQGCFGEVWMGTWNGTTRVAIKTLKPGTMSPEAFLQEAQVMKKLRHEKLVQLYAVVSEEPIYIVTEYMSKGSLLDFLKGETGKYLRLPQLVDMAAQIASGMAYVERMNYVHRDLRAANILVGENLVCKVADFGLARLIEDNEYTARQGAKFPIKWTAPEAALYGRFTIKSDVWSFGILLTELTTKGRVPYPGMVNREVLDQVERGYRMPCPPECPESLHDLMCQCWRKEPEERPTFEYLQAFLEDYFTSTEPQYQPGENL
Macrophage-stimulating protein receptor (Homo sapiens), sequence (Q04912 25-304 limits assumed): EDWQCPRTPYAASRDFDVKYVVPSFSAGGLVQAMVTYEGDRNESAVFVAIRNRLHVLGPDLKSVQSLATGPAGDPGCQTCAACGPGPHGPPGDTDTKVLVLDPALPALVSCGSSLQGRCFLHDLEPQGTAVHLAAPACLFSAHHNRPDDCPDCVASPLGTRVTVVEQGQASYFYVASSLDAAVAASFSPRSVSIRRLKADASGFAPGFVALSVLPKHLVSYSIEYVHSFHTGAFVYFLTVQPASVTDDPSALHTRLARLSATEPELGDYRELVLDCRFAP
Macrophage-stimulating protein receptor (Homo sapiens), sequence (Q04912 310-1400 limits assumed): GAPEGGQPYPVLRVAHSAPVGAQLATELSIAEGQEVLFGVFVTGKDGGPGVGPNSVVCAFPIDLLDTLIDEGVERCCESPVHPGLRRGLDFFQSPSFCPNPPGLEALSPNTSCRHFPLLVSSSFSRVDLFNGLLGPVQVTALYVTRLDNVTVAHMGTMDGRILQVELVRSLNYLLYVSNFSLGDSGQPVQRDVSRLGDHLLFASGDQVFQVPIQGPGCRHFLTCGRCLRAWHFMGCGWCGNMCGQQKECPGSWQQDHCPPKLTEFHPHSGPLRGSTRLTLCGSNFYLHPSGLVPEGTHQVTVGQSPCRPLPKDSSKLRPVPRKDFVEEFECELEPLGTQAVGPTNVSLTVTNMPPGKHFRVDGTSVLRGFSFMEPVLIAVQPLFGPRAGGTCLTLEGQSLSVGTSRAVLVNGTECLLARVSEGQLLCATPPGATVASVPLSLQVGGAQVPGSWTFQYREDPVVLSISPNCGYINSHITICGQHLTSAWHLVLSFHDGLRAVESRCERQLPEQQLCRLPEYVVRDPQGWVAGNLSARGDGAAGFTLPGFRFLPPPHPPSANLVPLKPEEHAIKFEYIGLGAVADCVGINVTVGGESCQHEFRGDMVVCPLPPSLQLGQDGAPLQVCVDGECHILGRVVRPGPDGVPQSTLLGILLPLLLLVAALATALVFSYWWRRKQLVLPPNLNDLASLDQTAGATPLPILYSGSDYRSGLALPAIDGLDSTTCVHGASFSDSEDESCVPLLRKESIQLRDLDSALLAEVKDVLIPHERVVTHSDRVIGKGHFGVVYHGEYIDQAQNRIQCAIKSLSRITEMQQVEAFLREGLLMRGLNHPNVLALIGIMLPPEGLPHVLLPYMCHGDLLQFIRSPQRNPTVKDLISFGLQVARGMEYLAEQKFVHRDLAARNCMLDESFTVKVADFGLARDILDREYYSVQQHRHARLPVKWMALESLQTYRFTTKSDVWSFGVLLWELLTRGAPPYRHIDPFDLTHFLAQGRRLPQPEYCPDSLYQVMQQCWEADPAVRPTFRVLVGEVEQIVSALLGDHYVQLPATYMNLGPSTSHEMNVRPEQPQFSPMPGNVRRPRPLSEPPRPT
Angiopoietin-1 receptor (Homo sapiens), sequence (Q02763 whole entry): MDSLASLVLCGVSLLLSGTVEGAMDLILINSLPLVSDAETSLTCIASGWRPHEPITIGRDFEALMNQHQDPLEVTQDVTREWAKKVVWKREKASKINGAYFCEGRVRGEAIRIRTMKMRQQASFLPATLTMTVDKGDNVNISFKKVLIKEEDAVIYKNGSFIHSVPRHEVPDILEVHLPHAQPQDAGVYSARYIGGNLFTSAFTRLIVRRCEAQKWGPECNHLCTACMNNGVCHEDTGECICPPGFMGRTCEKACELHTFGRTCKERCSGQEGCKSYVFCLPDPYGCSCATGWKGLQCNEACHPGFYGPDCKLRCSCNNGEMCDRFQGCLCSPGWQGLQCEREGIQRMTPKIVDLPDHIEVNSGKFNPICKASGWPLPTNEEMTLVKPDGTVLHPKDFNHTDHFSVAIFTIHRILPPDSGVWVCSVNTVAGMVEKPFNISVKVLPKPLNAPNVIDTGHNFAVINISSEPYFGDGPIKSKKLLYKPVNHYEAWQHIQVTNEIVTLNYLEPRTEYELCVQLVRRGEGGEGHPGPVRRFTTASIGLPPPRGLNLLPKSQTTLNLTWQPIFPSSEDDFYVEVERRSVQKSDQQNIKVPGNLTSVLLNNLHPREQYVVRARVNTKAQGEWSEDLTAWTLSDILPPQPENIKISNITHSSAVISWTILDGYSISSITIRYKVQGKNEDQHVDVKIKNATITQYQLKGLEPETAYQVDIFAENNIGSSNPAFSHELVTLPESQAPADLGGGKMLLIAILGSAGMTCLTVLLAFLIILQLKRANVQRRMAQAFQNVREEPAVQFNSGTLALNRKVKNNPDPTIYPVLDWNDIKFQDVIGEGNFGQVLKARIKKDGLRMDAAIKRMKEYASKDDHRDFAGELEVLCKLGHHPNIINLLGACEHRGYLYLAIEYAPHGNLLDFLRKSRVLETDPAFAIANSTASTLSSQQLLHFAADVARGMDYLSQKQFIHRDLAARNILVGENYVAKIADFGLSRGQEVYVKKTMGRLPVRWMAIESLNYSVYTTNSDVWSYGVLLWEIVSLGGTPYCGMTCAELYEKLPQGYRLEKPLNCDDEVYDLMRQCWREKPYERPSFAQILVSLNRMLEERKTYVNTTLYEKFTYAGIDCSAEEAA

SMILES | inhibition [1] | inhibition [2] | inhibition [3] | inhibition [4] | inhibition [5] | inhibition [6] | inhibition [7] | inhibition [8] | inhibition [9] | inhibition [10] | inhibition [11] | inhibition [12] | inhibition [13] | inhibition [14] | inhibition [15] | inhibition [16] | inhibition [17] | inhibition [18] | inhibition [19] | inhibition [20]
COc1cc2c(cc1Nc1nc(Nc3cccc(F)c3C(N)=O)c3cc[nH]c3n1)N(C(=O)CN1CCN(C(C)C)CC1)CC2 | 6.08% | -1.39% | -1.15% | 31.6% | 73.7% | 4.53% | 11.8% | -1.09% | 0.82% | 3.25% | 3.08% | 5.26% | 1.94% | 4.46% | 2.66% | 3.48% | 22.4% | 1.09% | 5.91% | 1.48%
CCS(=O)(=O)c1ccc(OC)c(Nc2ncc(-c3cccc(F)c3)o2)c1 | 56.6% | 10.3% | 6.8% | 8.05% | 27.5% | 49.4% | 89.3% | 3.47% | 18.5% | 0.45% | 1.66% | 9.86% | 37.2% | 4.21% | 14.1% | 27.4% | 76.5% | 2.97% | 13.2% | 6.84%
CN(c1ccc(NC(=O)NCCN2CCOCC2)cc1)c1ccnc(Nc2ccc(CS(C)(=O)=O)cc2)n1 | 73.6% | 4.51% | 15.6% | 9.47% | 43.5% | 4.5% | 18.4% | -1.89% | 1.22% | -3.19% | -6.78% | 5.49% | 24.8% | 3.99% | 29.3% | 15.5% | 63.5% | 1.35% | 8.46% | 1.46%
COC(=O)Nc1nc2cc(Oc3ccc(NC(=O)Nc4ccccc4)cc3)ccc2[nH]1 | 25.8% | 7.21% | 8.17% | 2.15% | 2.86% | 5.93% | 7.76% | 0.48% | -1.09% | -5.19% | 0.09% | 1.83% | 1.84% | 5.37% | 9.24% | 2.64% | 4.12% | 0.69% | 1.18% | 2.62%
O=C1Nc2ccccc2/C1=C1\CCc2cc(O)ccc21 | 64.6% | 5.94% | 2.23% | 10.8% | 18.6% | -0.52% | 15.2% | -1.04% | -4.06% | -8.61% | -3.48% | 5.96% | 10.2% | 4.53% | 7.58% | 11.5% | 45.2% | 0.75% | 1.9% | 18.6%
Nc1nonc1-c1nc2cnccc2n1C1CC1 | 6.05% and 3.67% | -0.62% and 3.72% | 9.46% and 1.74% | 7.08% and 4.44% | 15.1% and 14.1% | 3.78% and -1.17% | 8.03% and 5.68% | -1.43% and -0.81% | 0.98% and 0.04% | 1.89% and -3.36% | -1.65% and 0.1% | 4.66% and -0.83% | 7.39% and -0.23% | 1.33% and 1.27% | 5.19% and 4.75% | 3.99% and 1.62% | 9.35% and 9.64% | 1.76% and 0.5% | 3.72% and 0.02% | 3.67% and -0.15%
Cn1c(-c2nonc2N)nc2cnccc21 | 7.82% | 5.57% | -0.92% | 2.77% | 3.73% | -0.58% | 6.9% | 0.1% | 4.56% | -1.4% | 0.59% | 4.08% | 3.99% | 1.46% | 2.07% | 1.08% | 0.76% | 0.75% | 0.19% | 1.03%
CS(=O)(=O)Nc1ccc(-c2ccc3c(NC(=O)C4CC4)n[nH]c3c2)cc1 | 6.93% | 1.04% | 7.91% | 11.3% | 11.7% | -4.32% | 8.03% | -0.44% | 0.5% | -4.62% | -1.82% | 3.96% | 7.11% | 2.18% | 10.9% | 2.68% | 5.17% | 1.26% | 3.12% | 2.98%
CC1=C(C(=O)Nc2ccc3[nH]nc(C)c3c2)C(c2ccc(C(F)(F)F)cc2)CC(=O)N1 (stereo not given) | 38.1% | 5.1% | 23.9% | 4.15% | 17.6% | 1.6% | 22.7% | 0.76% | -1.98% | -4.6% | -0.48% | 4.4% | 8.29% | 1.71% | 6.96% | 6.09% | 31.3% | 3.49% | 27.4% | 4.41%
Nc1ncnc2occ(-c3ccc(NC(=O)Nc4cc(C(F)(F)F)ccc4F)cc3)c12 | 85.5% and 86.1% | 6.58% and -2.93% | 12.2% and 2.9% | 4.91% and 3.1% | 28.1% and 13.7% | 10.1% and 1.77% | 48.3% and 31.9% | 0.41% and -0.6% | 0.84% and 0.62% | -4.8% and -1.07% | -9.91% | 3.07% and -2.99% | 5.25% and -1.81% | 63.7% and 59.4% | 79% and 80.6% | 10.7% and 2.54% | 50% and 25.8% | 1.25% and -0.32% | 2.06% and -0.97% | 57.1% and 36.6%
NS(=O)(=O)c1ccc(N/N=C2\C(=O)Nc3ccc(C(=O)NCc4ccncc4)cc32)cc1 | 51.9% | 1.31% | 7.54% | 3.91% | 4.83% | 2.77% | 29.2% | 0.62% | 1.01% | -2.4% | -2.54% | 3.82% | 7.13% | -0.94% | 1.16% | 3.58% | 17.5% | 0.57% | 2.58% | 4.11%
Cc1c2ccc(N(C)c3ccnc(Nc4cccc(S(N)(=O)=O)c4)n3)cc2nn1C | 80.3% | 2.6% | 9.61% | 38.7% | 78.1% | 40.5% | 82.8% | 1.27% | 17.6% | -4.22% | -6.33% | 13.8% | 50.2% | 12.4% | 53% | 16.6% | 60.1% | 1.67% | 4.21% | 4.18%
COc1ccc2ncn(-c3cc(O[C@H](C)c4ccccc4C(F)(F)F)c(C(N)=O)s3)c2c1 | 4.51% | -2.2% | 0.45% | 2.67% | 3.29% | -2.12% | -0.06% | 3.94% | 1.04% | -1.01% | 0.76% | 1.04% | -0.18% | 1.94% | 4.83% | 1.54% | 19.8% | 0.19% | 2.86% | -0.31%
